Measured values from PubChem BioAssay AID1671188 (National Center for Advancing Translational Sciences (NCATS), 2021).
About 250 (0.25%) of roughly 100,000 compounds were called active. Not shown: some 7% with an inconclusive outcome. The sample holds actives, similar compounds and a random draw of the others, so the mix is not that of the screen. Values without a mark were called inactive. Calls come from the whole dose curve; as a rule, active = well fitted inhibition curve with a large enough effect; inconclusive = small, poorly fitted or top-dose-only effect; inactive = flat fitted curve, though single readings scatter.

Each molecule was assayed against Alanine aminotransferase 2 (Homo sapiens) (UniProt Q8TD30) (assay: Primary qHTS assay for inhibitors of Glutamate pyruvate transaminase 2 (GPT2)). Conditions: Recombinant GPT2, coupled pyruvate oxidase/HRP Amplex Red fluorescence; series mostly up to 57.7 µM; activity change, negative = inhibition: at the top concentration.
Chain of Alanine aminotransferase 2 (Homo sapiens) (Q8TD30 whole entry, looked up): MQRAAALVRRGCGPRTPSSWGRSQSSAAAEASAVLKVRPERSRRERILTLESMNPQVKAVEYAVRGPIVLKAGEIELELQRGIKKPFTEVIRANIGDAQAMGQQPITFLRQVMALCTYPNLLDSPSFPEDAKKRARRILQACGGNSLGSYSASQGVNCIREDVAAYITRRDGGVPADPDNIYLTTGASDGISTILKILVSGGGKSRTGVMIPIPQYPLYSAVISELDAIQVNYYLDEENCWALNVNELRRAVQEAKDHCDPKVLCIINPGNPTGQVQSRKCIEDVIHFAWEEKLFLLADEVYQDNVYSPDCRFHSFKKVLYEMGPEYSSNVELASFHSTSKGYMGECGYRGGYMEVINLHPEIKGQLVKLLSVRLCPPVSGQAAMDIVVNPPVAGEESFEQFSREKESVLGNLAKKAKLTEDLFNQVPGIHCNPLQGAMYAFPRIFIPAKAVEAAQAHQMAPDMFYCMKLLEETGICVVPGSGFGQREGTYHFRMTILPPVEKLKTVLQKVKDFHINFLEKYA
Procedure: Assay Provider: Zhenghe John Wang Ph.D.
Case Western Reserve University, Cleveland OH
Glutamate pyruvate transaminase 2 (GPT2) catalyzes the reversible transamination of glutamate and pyruvate to provide a-ketoglutarate and alanine. We have optimized an assay for GPT2 enzymatic activity that couples pyruvate formation to detection of fluorescence using an established pyruvate oxidase/horseradish peroxidase / Amplex Red system.
Screening conditions were 250uM a-KG, 2mM L-alanine, and 10ng/uL GPT2 in […] of solution; 10uL of Amplex reaction mix (outlined below) were added so that final concentrations of Amplex reagents in 50uL were 0.2mM ThPP, 0.2U/mL PO and HRP, and 50uM Amplex.
NOTE: The volume of GPT2 in the system depends on the activity of it. The activity is different every batch. You need to test the activity before the assay. For full plate assay with automation, plate 20uL of GPT2 buffer to pin into, then add 10uL of GPT2 dilution followed immediately by 10uL of substrate dilution. 2 Columns of the plate were devoted to GPT2 buffer ([…] PH7.5, 0.0001% Tween) + 50uM AOA (known GPT2 inhibitor) to serve as a positive control. Complete the assay as normal. Amplex-red buffer: […] PH7.5, 1 mM EDTA, 1 mM MgCl2.
1. Combine a-KG and L-alanine at desired concentrations and incubate for at least 10 minutes at 37C. Stocks of L-alanine and a-KG are diluted in distilled water. However, the stocks were diluted in GPT2 buffer for the assay.
2. Prepare GPT2 dilution at the desired concentration in GPT2 buffer.
3. Plate 40uL of GPT2 dilution with 40uL of substrate dilution and let incubate for 30 minutes at room temperature.
4. Add 20uL of Amplex reaction mix prepared as follows: 1.5uL 200U/mL Horseradish Peroxidase, 200mM Thiamine Pyrophosphate, 200U/mL Pyruvate Oxidase; 7.5uL 10mM Amplex Red; 288uL Amplex Buffer.
5. Incubate for 30 minutes at room temperature in the dark, then image using AM_Amplex_Fluorescence on plate reader nearest the window.
% is set by controls: 0 for no effect and ±100 for the full control effect; potency is the fitted concentration of half-maximal effect.
Note: nearly all actives have a fitted effect of over 60% in size.

SMILES | activity change, negative = inhibition | outcome | Potency
CC(C)Cc1cc(CNc2nc(C(C)(C)C)nc3c2cnn3C)no1 | -29.9% | – | –
O=C(Nc1ccccc1)N1CCCC(C(=O)N2CCCC(c3nc4ncccc4[nH]3)C2)C1 (centres undefined) | -5.86% | – | –
Cc1ccccc1CN1CCCn2nc(C)c(-c3cccnc3N3CCOCC3)c21 | – | inactive [at 88.5 µM] | –
COc1cccc(-c2ccc(C(=O)N3CCC(NC(=O)c4ccccc4OC)CC3)cc2)c1 | -18.1% | – | –
C#CCNC(=O)c1cn2cc(-c3ccccc3)sc2n1 | – | inactive [at 88.5 µM] | –
Cn1cc(CN2CCOC[C@H]2c2ncc(-c3cccc(F)c3)[nH]2)c2ccccc21 | -3.28% [at 88.5 µM] | – | –
CN(CC1CCOCC1)C(=O)c1ccccc1 | -2.97% | – | –
Fc1cccc(C2CCCCCN2Cc2cn(-c3ccccc3)nn2)c1 (centres undefined) | -3.5% [at 11.5 µM] | – | –
CC(NC(=O)c1ccc(C(C)(C)C)cc1)C(=O)N1CCN(c2ccccn2)CC1 (centres undefined) | -5.47% | – | –
O=C(NC1CCN(C(=O)c2ccc(-c3cncnc3)cc2)CC1)c1ccccn1 | 4% | – | –
O=C(c1ccc(C(F)(F)F)s1)N1CCCN(c2nnc3ccccn23)CC1 | -8.08% | – | –
COc1ccc(-c2cc(-c3cccc4[nH]ncc34)cn3cncc23)cn1 | -3.99% [at 88.5 µM] | – | –
CCc1cccc2c(C(CC(=O)NCC(C)C)c3cccc(OC)c3)c[nH]c12 (centres undefined) | 2.13% | – | –
Cc1cc(S(=O)(=O)NCC2CCOCC2)ccc1F | -5.6% | – | –
Cc1ccc(C(=O)N2C[C@@H](Oc3ccccc3)C[C@H]2C(=O)N2CCCC2)cn1 | – | inactive | –
O=C(NCCc1ccccn1)C1CCCN(c2nc(-c3ccccc3)nc3c2CCC3)C1 (centres undefined) | – | inactive | –
Cn1nccc1-c1cccc(-c2nc(N3CCOCC3)n(C)n2)c1 | -1.34% | – | –
Cc1ccc(C)c(CN2C(=O)NC3(CCCN(C(=O)c4ccc(C)c(F)c4)C3)C2=O)c1 (centres undefined) | – | inactive | –
Cc1ccc(NC(=O)C2CCc3nnc(C4CCN(C(=O)NC(C)(C)C)CC4)n32)cc1 (centres undefined) | – | inactive | –
O=S(=O)(c1ccc(F)cc1)N1CCCC(Cc2noc(-c3ccccc3)n2)C1 (centres undefined) | – | inactive | –
O=C(C1CCC1)N1CCC(n2cnnc2C2CC2)CC1 | -0.859% | – | –
COc1cc2c(cc1OC)C(CNC(=O)c1cccc(Cl)c1)N(C(=O)Nc1ccccc1)CC2 (centres undefined) | – | inactive | –
COc1cccc(NC(=O)O[C@@H]2CO[C@H]3[C@@H]2OC[C@@H]3Nc2nccc(-c3cccs3)n2)c1 | -1.4% | – | –
Cc1ccccc1CN1CCc2ncc(C(=O)NCCOc3ccccc3)n2CC1 | – | inactive | –
CCCN(C)c1nccnc1OC1CCN(C(=O)c2ccnn2C)C1 (centres undefined) | 2.99% | – | –
COc1ccc(C(=O)N(C)Cc2ccc(F)cc2)cc1 | 0.769% [at 88.5 µM] | – | –
CCOc1ccc(CCCC(=O)N2CC[C@@](C)(O)[C@@H](O)C2)cc1C | – | inactive | –
CNCC(O)c1ccc(O)c(O)c1 (centres undefined) | – | – | 6.31 µM (active)
CC(C)NC(=O)N1Cc2[nH]cnc2C[C@H]1c1nc(-c2ccc3c(c2)OCO3)no1 | – | inactive [at 88.5 µM] | –
